# Measured values: PubChem BioAssay
# A number with no mark means an inactive call. A call without a number means that no potency is given here. For some assays here: Potency and affinity values are given separately. The source made the active and inactive calls. Unless noted, no rule for the calls is given here.
# What was measured:
# [1] = antimalarial activity against Dd2 strain (AID 2302;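 active = growth inhibition above 50% at the single 2 µM test dose, taken to imply half-maximal potency below 2 µM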); details: P. falciparum Dd2 in RBCs, LDH growth readout, 72 h; at 2 µM; active compounds read high
# [2] = HepG2 cytotoxicity, primary screen, cytotoxicity control for P. falciparum antimalarial project, cell-based, ATP luminescence (AID 2303;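 active = inhibition above 50%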); details: HepG2 viability, 24-48 h, at 10 µM, active compounds read high
# [3] = target: L-lactate dehydrogenase (Plasmodium falciparum (isolate CDC / Honduras)) (UniProt Q27743); assay: PfLDH activity inhibition – cell lysate, 3D7 strain, counter-screen for P. falciparum growth inhibition project (AID 2304); details: P. falciparum 3D7 crude extract, LDH APAD/NBT absorbance; at 2 µM; active compounds read high
# [4] = inhibition of 3D7 malaria parasite growth – strain 3D7 (AID 2306); details: P. falciparum 3D7 erythrocytic growth, LDH absorbance, 72 h; at 2 µM; active compounds read high
# [5] = target: Calcium-dependent protein kinase 1 (Plasmodium falciparum (isolate 3D7)) (UniProt P62344); assay: PfCDPK1 kinase inhibitors, biochemical, TCAMS library (AID 1159585; cut-off not given, nearly all actives have IC50 up to about 0.98 µM;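 also: inhibitors leave more ATP so luminescence rises with inhibition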); details: recombinant PfCDPK1, Kinase-Glo ATP depletion luminescence
# [6] = target: Plasmodium falciparum protein kinase 6 (PK6, PF3D7_1337100) (UniProt Q8IDW1); assay: PfPK6 kinase inhibitors, biochemical, TCAMS library (AID 1159586); details: recombinant PfPK6, Kinase-Glo ATP depletion luminescence
# [7] = target: Protein kinase 7 (PK7), Plasmodium falciparum 3D7 (PF3D7_0213400) (UniProt Q7YTF7); assay: inhibition of Plasmodium PK7 catalytic activity – biochemical, TCAMS antimalarial set, Kinase-Glo luminescence (AID 1159587); details: recombinant PfPK7, Kinase-Glo ATP depletion luminescence
# [8] = target: Calcium-dependent protein kinase 4 (Plasmodium falciparum (isolate 3D7)) (UniProt Q8IBS5); assay: PfCDPK4 kinase inhibitors, biochemical, TCAMS library (AID 1159588; cut-off not given, nearly all actives have IC50 up to about 0.91 µM); details: recombinant PfCDPK4, Kinase-Glo ATP depletion luminescence
# Sequence of Calcium-dependent protein kinase 4 (Plasmodium falciparum (isolate 3D7)) (Q8IBS5 whole entry, looked up): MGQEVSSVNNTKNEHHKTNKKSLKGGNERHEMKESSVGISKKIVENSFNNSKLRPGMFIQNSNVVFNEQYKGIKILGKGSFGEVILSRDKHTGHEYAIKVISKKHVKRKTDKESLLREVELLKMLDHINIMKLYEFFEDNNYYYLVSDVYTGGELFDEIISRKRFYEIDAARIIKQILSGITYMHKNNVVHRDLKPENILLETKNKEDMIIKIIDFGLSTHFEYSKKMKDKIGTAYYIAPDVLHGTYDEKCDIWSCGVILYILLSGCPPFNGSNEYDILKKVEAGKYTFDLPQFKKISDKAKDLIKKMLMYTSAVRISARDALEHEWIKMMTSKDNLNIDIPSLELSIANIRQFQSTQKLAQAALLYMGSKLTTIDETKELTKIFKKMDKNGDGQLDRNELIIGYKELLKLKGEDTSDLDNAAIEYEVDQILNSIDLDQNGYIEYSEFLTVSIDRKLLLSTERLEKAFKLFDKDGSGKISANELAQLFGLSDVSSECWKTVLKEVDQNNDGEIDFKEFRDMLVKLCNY
# Sequence of Plasmodium falciparum protein kinase 6 (PK6, PF3D7_1337100) (Q8IDW1 1-305): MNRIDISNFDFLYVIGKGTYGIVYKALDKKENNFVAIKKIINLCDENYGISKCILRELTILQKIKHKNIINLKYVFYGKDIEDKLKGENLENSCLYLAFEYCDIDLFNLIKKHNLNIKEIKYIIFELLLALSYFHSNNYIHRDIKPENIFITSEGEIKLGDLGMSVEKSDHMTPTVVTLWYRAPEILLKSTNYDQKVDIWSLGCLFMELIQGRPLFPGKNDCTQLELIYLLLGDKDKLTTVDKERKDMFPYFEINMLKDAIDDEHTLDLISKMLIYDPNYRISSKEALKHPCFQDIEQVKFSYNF
# Sequence of L-lactate dehydrogenase (Plasmodium falciparum (isolate CDC / Honduras)) (Q27743 whole entry, looked up): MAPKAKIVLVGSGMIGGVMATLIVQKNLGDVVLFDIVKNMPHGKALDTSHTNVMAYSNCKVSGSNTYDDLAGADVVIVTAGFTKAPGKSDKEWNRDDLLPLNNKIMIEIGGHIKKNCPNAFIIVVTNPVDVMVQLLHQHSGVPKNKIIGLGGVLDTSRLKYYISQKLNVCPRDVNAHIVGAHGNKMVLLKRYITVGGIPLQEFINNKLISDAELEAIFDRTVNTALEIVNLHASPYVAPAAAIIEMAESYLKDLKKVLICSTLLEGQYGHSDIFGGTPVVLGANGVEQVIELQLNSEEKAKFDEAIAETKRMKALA
# Sequence of Protein kinase 7 (PK7), Plasmodium falciparum 3D7 (PF3D7_0213400) (Q7YTF7 1-343): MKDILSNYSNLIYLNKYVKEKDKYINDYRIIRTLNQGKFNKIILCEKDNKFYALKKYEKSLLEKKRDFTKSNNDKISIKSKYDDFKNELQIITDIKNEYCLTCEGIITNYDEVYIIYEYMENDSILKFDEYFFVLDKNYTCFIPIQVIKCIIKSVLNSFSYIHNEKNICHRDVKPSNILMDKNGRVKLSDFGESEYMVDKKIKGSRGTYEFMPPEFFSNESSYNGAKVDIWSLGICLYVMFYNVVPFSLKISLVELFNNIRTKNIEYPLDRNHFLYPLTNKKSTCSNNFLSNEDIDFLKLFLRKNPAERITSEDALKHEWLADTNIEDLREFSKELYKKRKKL
# Sequence of Calcium-dependent protein kinase 1 (Plasmodium falciparum (isolate 3D7)) (P62344 whole entry, looked up): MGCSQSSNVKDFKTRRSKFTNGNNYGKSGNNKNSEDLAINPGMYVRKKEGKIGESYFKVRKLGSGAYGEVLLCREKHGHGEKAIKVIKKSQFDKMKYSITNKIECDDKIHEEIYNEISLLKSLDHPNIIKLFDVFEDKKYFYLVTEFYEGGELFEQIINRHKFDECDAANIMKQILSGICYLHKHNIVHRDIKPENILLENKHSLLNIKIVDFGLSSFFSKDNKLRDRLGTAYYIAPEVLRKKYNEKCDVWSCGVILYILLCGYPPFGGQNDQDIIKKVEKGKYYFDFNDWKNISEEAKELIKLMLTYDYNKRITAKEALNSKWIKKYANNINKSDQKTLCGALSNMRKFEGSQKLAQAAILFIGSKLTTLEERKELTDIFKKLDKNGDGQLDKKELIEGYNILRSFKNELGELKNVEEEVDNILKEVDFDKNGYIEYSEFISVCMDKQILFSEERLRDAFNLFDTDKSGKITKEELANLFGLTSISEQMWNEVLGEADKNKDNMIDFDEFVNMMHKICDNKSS
Structure (SMILES),growth inhibition [1],inhibition [2],inhibition [3] [%],growth inhibition [4],outcome [5],outcome [6],outcome [7],outcome [8]
CCC(CCON1C(N)=NC(N)=NC1(C)C)c1ccc(Cl)c(Cl)c1 (stereo not given),98% (active),68% (active),-7,94% (active),inactive,inactive,inactive,inactive
COc1ccc(-c2cc(C(=O)Nc3ccc4nc(-c5ccccc5)[nH]c4c3)[nH]n2)cc1,78% (active),77% (active),3,90% (active),inactive,inactive,inactive,inactive
CN(C)CCNCc1cccc(-c2ccc3c(Nc4ccc(Oc5ccccc5)cc4)ccnc3c2)c1,99% (active),31%,2,101% (active),inactive,inactive,inactive,inactive
CC(C(=O)N1CCCC1)N1CCN(S(=O)(=O)c2ccc(C(C)(C)C)cc2)CC1 (stereo not given),86% (active),4%,0,98% (active),inactive,inactive,inactive,inactive
CN1CCN(c2ccnc3ccc(NC(=O)Nc4ccc(Cl)cc4)cc23)CC1,99% (active),11%,0,103% (active),inactive,inactive,inactive,inactive
CN1CCCc2ccc(NC(=O)Nc3ccc(Cl)c(Cl)c3)cc2C1,22%,-13%,-2,89% (active),inactive,inactive,inactive,inactive
CC(C)(C)c1ccc(C(=O)N2CCC3(CC2)C(=O)N(CC(=O)NCC2CCCO2)CN3c2ccccc2)cc1 (stereo not given),100% (active),8%,0,100% (active),inactive,inactive,inactive,inactive
O=C(NC1CCN(c2ccnc3cc(Cl)ccc23)C1)c1ccc(F)cc1F (stereo not given),100% (active),31%,2,100% (active),inactive,inactive,inactive,inactive
O=C(/C=C/c1ccc(Cl)c(Cl)c1)NCCCCCCN1CCN(C(=O)Nc2cc(Cl)nc(Cl)c2)CC1,0%,15%,-2,102% (active),inactive,inactive,inactive,inactive
OCC(CO)(CO)NCc1ccc2c3c(cccc13)-c1ccccc1-2,76% (active),73% (active),0,87% (active),inactive,inactive,inactive,inactive
CC(C)(C)c1ccc(CNC(=O)COc2ccc(-c3nnc(-c4cccc([N+](=O)[O-])c4)o3)cc2[N+](=O)[O-])cc1,25%,10%,-7,93% (active),inactive,inactive,inactive,inactive
COc1c(C2CCN(CCCCNC(=O)c3ccc(-c4ccc(C(F)(F)F)cc4)c(C(=O)OC(C)C)c3)CC2)ccc2c1CCCC2,30%,24%,0,90% (active),inactive,inactive,inactive,inactive
O=S(=O)(NCCN1CCCC1)c1ccc(-c2cccc(CNCc3ccsc3)c2)s1,43%,42%,0,90% (active),inactive,inactive,inactive,inactive
O=C(/C=C/c1ccc(Cl)c(Cl)c1)NCCCN1CCC(c2c[nH]c3ccccc23)CC1,5%,48%,-4,90% (active),inactive,inactive,inactive,inactive
CS(=O)(=O)N(CC(O)Cn1c2ccc(Cl)cc2c2cc(Cl)ccc21)c1ccccc1 (stereo not given),98% (active),2%,0,101% (active),inactive,inactive,inactive,inactive
CS(=O)(=O)CCNCc1cccc(-c2ccc3c(Nc4ccc(Oc5ccccc5)cc4)ccnc3c2)c1,96% (active),18%,6,101% (active),inactive,inactive,inactive,inactive
O=C(Cn1c(SCc2cccc(F)c2F)cc(=O)c2ccccc21)N(Cc1ccc(-c2ccc(C(F)(F)F)cc2)cc1)C1CCN(CCO)CC1,81% (active),50% (active),4,89% (active),inactive,inactive,inactive,inactive
COc1ccc(-c2ccc(NC(=O)c3ccc(Cl)cc3)cc2)cc1CN(C)CCO,43%,43%,0,92% (active),inactive,inactive,inactive,inactive
COc1cccc(-c2nn(C)c3sc(C(=O)NCCN4CCN(c5ccccc5F)CC4)cc23)c1,40%,9%,-5,85% (active),inactive,inactive,inactive,inactive
Cc1cc(C)cc(OCC(O)CN(Cc2cc(Cl)cc(Cl)c2)C(=O)Nc2ccccc2Cl)c1 (stereo not given),37%,-1%,2,93% (active),inactive,inactive,inactive,inactive

Structure (SMILES),growth inhibition [1],inhibition [2],inhibition [3] [%],growth inhibition [4],outcome [5],outcome [6],outcome [7],outcome [8]
CCCCCCCN1CC[C@@H](CCCc2ccnc3ccc(OCCN4CCOCC4)cc23)[C@@H](CC)C1,3%,14%,0,89% (active),inactive,inactive,inactive,inactive
CCCN(CC)CCOC(=O)c1ccccc1,1%,2%,-4,99% (active),inactive,inactive,inactive,inactive
CC(C)NCc1ccc(-c2ccc(NC(=O)c3ccc(Cl)cc3)cc2)cc1,8%,60% (active),3,90% (active),inactive,inactive,inactive,inactive
COc1ccc(C2=CCN(c3ccc(Cl)c(Cl)c3)C2=O)cc1OCCN1CCCCC1,99% (active),19%,-2,97% (active),inactive,inactive,inactive,inactive
COc1ccc(Cl)cc1NC(=O)Nc1ccnc2ccccc12,44%,13%,-6,101% (active),inactive,inactive,inactive,inactive
COc1cc2nc(Nc3ccc4c(ccn4Cc4ccccc4)c3)nc(Nc3ccc4c(ccn4Cc4ccccc4)c3)c2cc1OC,80% (active),-6%,2,89% (active),inactive,inactive,inactive,inactive
Cc1ccc(Cn2ncc(N3C[C@@H](C)N[C@@H](C)C3)c(Cl)c2=O)cc1NC(=O)Nc1ccc(-c2ccccc2)cc1,29%,51% (active),-2,100% (active),inactive,inactive,inactive,inactive
Cc1ccc(-c2cc(C(=O)Nc3ccc(S(=O)(=O)N4CCCCC4C)cc3)[nH]n2)c(O)c1 (stereo not given),99% (active),37%,0,100% (active),inactive,inactive,inactive,inactive
COc1ccc(CCCc2nc(N)nc(N)c2-c2ccc(Cl)cc2)cc1,0%,65% (active),2,94% (active),inactive,inactive,inactive,inactive
COc1ccc(O)c(C(=O)NCCc2ccc(OC)c(-c3ccc(C(C)(C)C)cc3)c2)c1,91% (active),11%,5,88% (active),inactive,inactive,inactive,inactive
c1ccc(CN2CCN(c3cc(-c4cncc(-c5ccccc5)c4)nc(-c4ccccc4)n3)CC2)cc1,12%,9%,0,88% (active),inactive,inactive,inactive,inactive
Nc1nccc2ccc(-c3cccc(OCc4ccccc4)c3)cc12,81% (active),47%,5,101% (active),inactive,inactive,inactive,inactive
C[C@@H]1CN(c2cnn(Cc3cccc(NC(=O)Nc4ccc(F)cc4[N+](=O)[O-])c3)c(=O)c2Cl)C[C@H](C)N1,13%,7%,6,91% (active),inactive,inactive,inactive,inactive
Cc1cc(NN=Cc2ccccc2[N+](=O)[O-])c2cc(F)ccc2n1,100% (active),18%,-3,102% (active),inactive,inactive,inactive,inactive
Cc1ccc(NC(=O)c2cccc(CN3CCCN(Cc4cccc(O)c4)CC3)c2)cc1C,31%,19%,1,95% (active),inactive,inactive,inactive,inactive
Cc1cccc2[nH]c(-c3ccc(-c4ccc(CN5CCCC(N)C5)cc4)cc3)nc12 (stereo not given),101% (active),33%,-3,99% (active),inactive,inactive,inactive,inactive
Cc1csc2nc(-c3ccccn3)nc(Nc3ccncn3)c12,85% (active),47%,-3,97% (active),inactive,inactive,inactive,inactive
Cc1cccc2[nH]c(-c3ccc(-c4cccc(CNCc5cnn(-c6ccccc6)n5)c4)s3)nc12,58% (active),40%,-1,98% (active),inactive,inactive,inactive,inactive
COc1ccc(O)c(C(=O)c2cnc3c(c2)c(-c2ccc(F)cc2)c(C#N)c(=O)n3C)c1,14%,7%,-2,92% (active),inactive,inactive,inactive,inactive
CCCNC(=O)Nc1cc2cc(-c3ccc(CN4CCCC4)cc3)ccc2n2c(C)nnc12,11%,67% (active),0,93% (active),inactive,inactive,inactive,inactive
